Test results taken from PubChem BioAssay (NCI).
About 83,000 compounds went through this panel and 20% of them were active in at least one assay; those are over-represented in the sample as a whole.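 Step 1: grow cells in 96-well plates. Step 2: add test compound at a single concentration. Step 3: incubate 48 h. Step 4: record percent growth.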 Values without a mark were called inactive. Activity calls are given as the source filed them. The calls were made as follows: active = growth percent below 10; inactive = the rest.

Legend:
Experiment in all cases: NCI-60 one-dose screen, 48 h (100 = growth as untreated, 0 = no growth, -100 = all killed)
[1] = test system: NCI-H23 lung; details: 10 µM unless noted
[2] = test system: HOP-62 NSCLC; details: 10 µM unless noted
[3] = test system: NCI-H460 lung; details: 10 µM unless noted
[4] = test system: HOP-92 NSCLC; details: 10 µM unless noted
[5] = test system: NCI-H522 lung; details: 10 µM
[6] = test system: A549/ATCC NSCLC; details: 10 µM unless noted
[7] = test system: 786-0 renal; details: 10 µM unless noted
[8] = test system: COLO 205 colon; details: 10 µM unless noted
[9] = test system: DU-145 prostate; details: 10 µM unless noted
[10] = test system: K-562 leukemia; details: 10 µM unless noted
[11] = test system: MALME-3M melanoma; details: 10 µM unless noted
[12] = test system: MDA-MB-231 breast; details: 10 µM unless noted
[13] = test system: RXF 393 renal; details: 10 µM unless noted
[14] = test system: SF-268 CNS; details: 10 µM unless noted
[15] = test system: SF-295 CNS; details: 10 µM unless noted
[16] = test system: SF-539 CNS; details: 10 µM unless noted
[17] = test system: UACC-257 melanoma; details: 10 µM unless noted
[18] = test system: M14 melanoma; details: 10 µM unless noted
[19] = test system: NCI-H226 lung; details: 10 µM
[20] = test system: NCI-H322M lung; details: 10 µM unless noted

CCCCc1ccc(C(O)(CCN2CC3CCC(CC3)C2)c2ccccc2)cc1 (stereo not given)
growth [1]: 87.7%
growth [2]: 106%
growth [3]: 107%
growth [4]: 75.4%
growth [5]: 84.2%
growth [6]: 96.2%
growth [7]: 85.9%
growth [8]: 80.9%
growth [9]: 99.8%
growth [10]: 75.2%
growth [11]: 95.7%
growth [12]: 99.1%
growth [13]: 96.2%
growth [14]: 97.1%
growth [15]: 102%
growth [16]: 101%
growth [17]: 95.2%
growth [18]: 91.7%

COc1ccc(-c2nc3sccn3c2/C=C/C(=O)c2cc(OC)c(OC)c(OC)c2)cc1OC
growth [19]: 64.9%
growth [20]: 57.9%
growth [2]: 36.9%
growth [3]: 6.91% (active)
growth [4]: 0.346% (active)
growth [5]: 15.3%
growth [6]: 54.4%
growth [7]: 27.7%
growth [8]: 29.6%
growth [9]: 6.29% (active)
growth [10]: 13.9%
growth [11]: 37.7%
growth [12]: 31.7%
growth [13]: -1.12% (active)
growth [14]: 28.2%
growth [15]: 5.22% (active)
growth [16]: 24.6%
growth [17]: 24.5%
growth [18]: 7.09% (active)

Cc1ccc2nc(NC(=O)CSC(=S)N3CCN(C)CC3)sc2c1
growth [1]: 92.4%
growth [20]: 106%
growth [3]: 106%
growth [4]: 94.5%
growth [6]: 95.3%
growth [7]: 108%
growth [8]: 105%
growth [9]: 122%
growth [10]: 106%
growth [11]: 108%
growth [12]: 110%
growth [13]: 105%
growth [14]: 112%
growth [16]: 100%
growth [17]: 89.8%
growth [18]: 107%

COc1cc(-c2ccc3cc(OC)c(OC)c(OC)c3c2)cc(OC)c1OC
growth [1]: 65.4%
growth [20]: 78.7%
growth [3]: 60.3%
growth [5]: 34%
growth [6]: 50.8%
growth [7]: 84%
growth [8]: 54.7%
growth [9]: 95.9%
growth [10]: 24.9%
growth [11]: 68.1%
growth [12]: 65.4%
growth [13]: 71.4%
growth [14]: 77.4%
growth [15]: 43.8%
growth [16]: 79.3%
growth [17]: 75.3%
growth [18]: 51.4%
